Screens deposited in PubChem by National Center for Advancing Translational Sciences (NCATS).
Rows were chosen to be rich in hits. Some 21% of all compounds tested hit in one or more screens of this group.
ClpP mod – qHTS Assay for Activators of ClpP. ATP-dependent Clp protease proteolytic subunit (Bacillus subtilis (strain 168)), P80244. Potency, µM (top dose mostly 57.5 µM), inactives show at the highest dose activity change, negative = active. purified B. subtilis ClpP, FRET peptide cleavage, 20 min. 340,000 compounds, 1.9% hits; active = well fitted falling curve with a large enough effect; inconclusive = small, poorly fitted or top-dose-only effect; inactive = no such curve, though single readings can be large or run the other way; also: potency is read from the fitted curve at half-maximal effect; the source files actives as falling curves though it sought activators and does not explain the sign; nearly all actives have a fitted effect of over 65% in size
Target sequence (P80244 whole entry, looked up): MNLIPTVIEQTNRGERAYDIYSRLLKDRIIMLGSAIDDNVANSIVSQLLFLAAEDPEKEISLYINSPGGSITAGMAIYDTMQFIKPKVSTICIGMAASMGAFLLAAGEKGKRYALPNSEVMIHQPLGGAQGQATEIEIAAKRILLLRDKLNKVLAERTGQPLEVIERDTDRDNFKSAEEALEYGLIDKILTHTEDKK
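Buffer: 100 mM Tris/HCl pH8, 100 mM KCl, 0.05% low protease BSA, 2.5% glycerol, 0.01% Tween-20. ClpP 10 microg/mL final; 20 min RT; delta FRET normalized to ADEP and DMSO controls.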
D3 antag – qHTS of D3 Dopamine Receptor Antagonist: qHTS; D(3) dopamine receptor (Homo sapiens), P35462; D3R cells, DiscoveRx beta-arrestin luminescence, antagonist mode; hits give low values; max response, negative = inhibition, %; 360,000 compounds, 2.5% hits; AID 652054, 2013; in the data active = max response below about -50%; inconclusive = no clear call, values can overlap the other calls; also: % is scaled to controls: 0 for no effect and ±100 for the full control effect
Target sequence (P35462 whole entry, looked up): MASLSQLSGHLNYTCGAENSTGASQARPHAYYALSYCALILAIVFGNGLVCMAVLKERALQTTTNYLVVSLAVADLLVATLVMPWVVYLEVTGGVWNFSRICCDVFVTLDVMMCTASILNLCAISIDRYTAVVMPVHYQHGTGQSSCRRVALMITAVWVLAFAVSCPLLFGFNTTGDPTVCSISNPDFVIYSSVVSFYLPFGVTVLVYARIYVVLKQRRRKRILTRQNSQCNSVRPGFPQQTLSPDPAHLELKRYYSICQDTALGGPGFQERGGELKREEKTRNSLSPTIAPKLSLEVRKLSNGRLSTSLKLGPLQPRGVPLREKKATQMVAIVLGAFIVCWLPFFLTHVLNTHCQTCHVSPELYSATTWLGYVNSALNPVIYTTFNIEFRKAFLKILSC
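Cells expressing the human receptor were seeded at 1500 cells/well, incubated overnight at 37 degrees C in 5% CO2, then exposed to library compounds with dopamine controls for 90 minutes at 37 degrees C before luminescent detection.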
D3 ag – qHTS of D3 Dopamine Receptor Agonist: qHTS; D(3) dopamine receptor (Homo sapiens), P35462; D3R DiscoveRx beta-arrestin cells, luminescence, 90 min; max activation, %; 410,000 compounds, 0.58% hits; AID 652048, 2013; in the data active = max activation above about 30%; also: 0% is about no effect
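Agonist mode: compounds and dopamine controls were applied to plated cells for 90 min at 37 degrees C after an overnight attachment at 1500 cells/well. Luminescent read-out followed 30 - 60 minutes at room temperature with DiscoveRx detection reagent.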
DT40 TDP1 no CPT – qHTS for Inhibitors of human tyrosyl-DNA phosphodiesterase 1 (TDP1): qHTS in cells in absence of CPT. DT40 Tdp1-/- hTDP1 cells, no CPT, ATP luminescence, 48 h. Potency, µM (doses to about 46.2 µM), for the others: at the top dose activity change, negative = growth inhibition, most hits filed as inhibitors. 420,000 compounds, 15% hits; also: potency is read from the fitted curve at half-maximal effect; % is scaled to controls: 0 for no effect and ±100 for the full control effect; nearly all actives have a fitted effect of over 55% in size
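No-CPT arm: Tdp1-/-;hTDP1 DT40 cells (400/well) plus compounds, incubated ≥48 hr at 37 °C. Readout CellTiter-Glo luminescence.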
DT40 TDP1 CPT – qHTS for Inhibitors of human tyrosyl-DNA phosphodiesterase 1 (TDP1): qHTS in cells in presence of CPT | Potency, µM (top dose mostly 46.2 µM), inactives show at the highest dose activity change, negative = growth inhibition, hits mostly inhibitors | 420,000 compounds, 12% hits | chicken DT40 Tdp1-/-;hTDP1 cells + 20 nM CPT, ATP luminescence, 48 h; also: potency is read from the fitted curve at half-maximal effect; % is scaled to controls: 0 for no effect and ±100 for the full control effect; nearly all actives have a fitted effect of over 55% in size
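Chicken DT40 Tdp1-/- cells complemented with human TDP1, 400 cells/well, exposed to compounds plus 20 nM camptothecin for at least 48 h at 37 C; viability read as ATP content by CellTiter-Glo luminescence.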
IL1B secr inh – qHTS for Inhibitors of Inflammasome Signaling: IL-1-beta AlphaLISA Primary Screen; THP-1 LPS/ATP IL-1B secretion, AlphaLISA, 16 h; hits give low values; 360,000 compounds, 4.7% hits; activity change, % at 57.5 µM; in the data active = activity change below about -50%; inconclusive = mostly about -30% to -49%; also: % is scaled to controls: 0 for no effect and ±100 for the full control effect
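THP-1 cells pretreated 1 hr with compounds (up to 57.5 uM final), then stimulated with LPS (250 ng/mL final) plus ATP (1.25 mM final); secreted IL-1B measured by AlphaLISA after 16 hr, decreased signal indicating inhibition.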
* marks the source's active call; other numbers are inactive results; ? = inconclusive; nt = not tested or not shown; [ ] = dose if it differs, or a comment. Unless noted, calls follow the shape of the dose curve; as a rule, active = well fitted inhibition curve with a large enough effect; inconclusive = small, poorly fitted or top-dose-only effect; inactive = flat fitted curve, though single readings scatter.

SMILES	ClpP mod	D3 antag	D3 ag	DT40 TDP1 no CPT	DT40 TDP1 CPT	IL1B secr inh
Cc1ccc(S(=O)(=O)Nc2nc3ccccc3nc2N2CCN(c3ccccc3F)CC2)cc1	-10.6%	0.0	-4.2	2.1%	2.9%	44.2
O=C(NCc1ccco1)c1ccc([N+](=O)[O-])o1	-6.4%	-5.8	10.9	?	?	-61.4*
CCOC(=O)c1ccc(NC(=O)c2c(-c3c(F)cccc3Cl)noc2C)cc1	-0.5%	nt	-4.1	?	?	nt
Cc1ccc(-n2c(=O)[nH]c3cc(C(=O)NCc4ccccc4)ccc3c2=O)cc1	?	nt	2.1	-4.1%	-8.0%	nt
CC(C)c1ccc(/C=N/NC(=O)CN(c2cccc(Cl)c2Cl)S(C)(=O)=O)cc1	?	-14.6	0.7	?	29.1µM*	?
Cc1ccccc1C1CC(=O)NC2=C1C(=O)CCC2 (stereo not drawn)	-4.7%	0.0	3.6	-1.8%	4.9%	-4.1
Fc1ccc(Cn2cccc2C2=NC(c3ccccc3)CO2)cc1 (stereo not drawn)	20µM*	0.9	-4.3	4.2%	-24.7%	-9.7
COc1ccc(NC(=O)CN2C(=O)NC3(CCCC3)C2=O)c(OC)c1	nt	0.1	-5.5	-9.1%	18.0%	-21.6
Cc1cc(OCCN2CCCCCC2)ccc1[N+](=O)[O-]	-1.0%	-68.0*	-15.1	21.2%	-4.1%	-11.4
C=CCOc1ccc(CN(C)C(=O)c2ccc(CNS(=O)(=O)c3ccc(C)c(C)c3)cc2)cc1	-0.2%	9.3	3.0	20.6µM*	?	-55.0*
CCOc1ccc2nc(NC(=O)CN3CCC(n4nnc5cc(C(F)(F)F)ccc54)CC3)sc2c1	-5.7%	12.5	-10.1	23.1µM*	14.6µM*	21.2
COC(=O)C1=C(C)N(Cc2ccccc2)C(=NCCc2c[nH]c3ccccc23)N[C@H]1c1ccccc1	-0.9%	3.2	-20.3	20.6µM*	?	?
Cc1ccccc1NC(=O)c1ccc(F)c(S(=O)(=O)N(C)Cc2ccccc2)c1	-1.5%	nt	7.8	20.6µM*	?	nt
COc1cccc(OC)c1C(=O)Nc1cccc(-c2nc3cc(C)cc(C)c3o2)c1	?	nt	8.6	7.31µM*	13µM*	nt
COCCC(=O)N1CCC(Oc2ccc(C(=O)NCCc3cnn(C)c3)cc2)CC1	-2.0%	2.5	9.6	1.3%	2.0%	17.4
COc1ccc(C2C=C(c3ccccc3)Nc3nc(NC(=O)/C=C/c4ccc(F)cc4)nn32)cc1 (stereo not drawn)	4.4%	nt	1.7	20.6µM*	20.6µM*	nt
Cc1ccc(S(=O)(=O)NCc2ccccc2)cc1C(=O)N1CCN(S(=O)(=O)c2ccccc2F)CC1	-0.5%	22.4	3.2	?	11.6µM*	4.4
O=C(c1ccccc1)c1cccc[n+]1[O-]	-1.6%	-5.9	2.5	-3.4%	18.2%	-5.9
O=C(Nc1c2c(nn1-c1ccc(Cl)cc1)CS(=O)(=O)C2)c1ccc(Br)cc1	2.6%	nt	-3.4	16.4µM*	23.1µM*	nt
CC(C)CC(=O)Nc1cccc(-c2cn3cccnc3n2)c1	4.1%	nt	-10.8	-27.3%	-10.3%	nt
Cc1ccc(C2=NN(CC(=O)NCCCN(CC(C)C)CC(C)C)C(=O)CC2)cc1	-0.1%	nt	-20.2	?	?	nt
O=C(CN1CCC(n2nnc3cc(F)ccc32)CC1)N1CCCc2ccccc21	-1.9%	-53.7*	0.1	?	?	-5.8
COc1cc(NS(=O)(=O)c2cccc3nsnc23)c(C(=O)O)cc1OC	-1.8%	-83.1*	-3.5	-2.7%	1.2%	4.2
COc1cccc(Nc2ccc3cc(S(=O)(=O)N4CCC(C)CC4)ccc3n2)c1	5.0%	nt	16.3	14.6µM*	?	nt
O=C(C1CCN(S(=O)(=O)c2ccc3c(c2)OCCO3)CC1)N1CCc2ccccc21	-2.2%	8.8	9.7	20.6µM*	?	-6.9
SMILES	ClpP mod	D3 antag	D3 ag	DT40 TDP1 no CPT	DT40 TDP1 CPT	IL1B secr inh
CC(OC(=O)c1nc(Cl)ccc1Cl)C(=O)NCc1ccccc1 (stereo not drawn)	1.8%	12.9	0.5	-10.3%	7.3%	-21.8
Cc1ccc(S(=O)(=O)/N=C(/Nc2c(C)cccc2C)c2ccccc2)cc1	-0.5%	8.1	7.0	1.64µM*	-69.4%	-5.9
C=CCOc1ccccc1CN1CCCN(C)CC1	-1.6%	-28.2	-16.0	-7.9%	1.2%	0.7
N#CCCn1c(=O)c(-c2ccccc2)nc2cnc(OCc3ccccc3)nc21	nt	nt	nt	?	-6.9%	nt
COc1ccc(CNCCC(c2ccccc2)c2ccc(OC(C)C)cc2)cc1OC (stereo not drawn)	?	6.5	-23.9	23.1µM*	23.1µM*	nt
O=C(O)COc1ccccc1/C=C1\SC(=S)N(c2cccnc2)C1=O	nt	6.6	3.1	-23.9%	?	-7.1
CC(C)OCCCNc1ncnc2sc3c(c12)CCCC3	-4.0%	nt	22.1	23.1µM*	20.6µM*	nt
COc1cccc(NC(=O)C2CCCN2S(=O)(=O)c2ccc3nc(-c4ccccc4)[nH]c3c2)c1 (stereo not drawn)	4.3%	nt	1.8	nt	nt	nt
COc1ccc(O)c(/C=N/NC(=O)CCC(=O)Nc2ccc(C)cc2)c1	?	-0.6	0.8	20.6µM*	?	67.8
CCOC(=O)CCc1ccc(NC(=O)/C=C/c2ccc([N+](=O)[O-])o2)cc1	1.3%	1.2	-16.6	3.26µM*	1.84µM*	-80.5*
COc1cc(/C=N/NC(=O)c2cnn3c(C)cc(-c4ccccc4)nc23)ccc1O	2.3%	0.0	47.1*	16.4µM*	23.1µM*	-57.3*
O=C(OCCc1cc2ccccc2c(=O)o1)c1ccccc1C(F)(F)F	0.4%	?	18.7	?	?	-18.5
c1ccc2c(c1)CCc1c-2nc2ccccc2c1N1CCOCC1	-3.8%	-9.1	2.9	?	11.6µM*	-19.6
C[C@@H]1CCCCO[C@H](CN(C)C(=O)Nc2ccc(F)cc2)[C@@H](C)CN([C@H](C)CO)C(=O)c2cc(NC(=O)c3ccccc3)ccc2O1	-3.4%	-21.0	10.1	?	?	-25.4
O=[N+]([O-])c1ccc(NCCNCCOc2nonc2-c2ccccc2)c([N+](=O)[O-])c1	15.8µM*	-14.8	-23.3	?	-22.4%	-9.1
CC(C)c1ccc(C2N3CC4(C)CN2CC(c2ccccc2)(C3)C4=O)cc1 (stereo not drawn)	-0.5%	nt	-20.8	18.4µM*	?	nt
